Experimental data from PubChem BioAssay (NCI).
Compounds without any hit were thinned out: in the full panel of roughly 83,000, 20% have a hit.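 48-hour exposure, single concentration, 96-well plates; percent growth endpoint where 0 means no net growth. Active: below 10.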 Values without a mark were called inactive. Activity calls are given as the source filed them.

Key:
Test in all cases: NCI-60 one-dose screen, 48 h (100 = growth as untreated, 0 = no growth, -100 = all killed)
Conditions in all cases: 10 µM unless noted
HCT-15 colon = system: HCT-15 colon
HT29 colon = system: HT29 colon
SNB-75 CNS = system: SNB-75 CNS
SNB-19 CNS = system: SNB-19 CNS
U251 CNS = system: U251 CNS
PC-3 prostate = system: PC-3 prostate
SK-MEL-5 melanoma = system: SK-MEL-5 melanoma
UACC-62 melanoma = system: UACC-62 melanoma
LOX IMVI melanoma = system: LOX IMVI melanoma
SK-MEL-28 melanoma = system: SK-MEL-28 melanoma

SMILES | growth (HCT-15 colon) | growth (HT29 colon) | growth (SNB-75 CNS) | growth (SNB-19 CNS) | growth (U251 CNS) | growth (PC-3 prostate) | growth (SK-MEL-5 melanoma) | growth (UACC-62 melanoma) | growth (LOX IMVI melanoma) | growth (SK-MEL-28 melanoma)
CC(O)(CO)c1ccccc1 (stereo not given) | 97.8% | 102% | 92.5% | 98.3% | 101% | 91.7% | 102% | 96% | 102% | 102%
CN1CCN(CC#CCNC(=O)[C@]23CCC(C)(C)C[C@H]2C2=CC[C@@H]4[C@@]5(C)Cc6c([nH]c7ccccc67)C(C)(C)[C@@H]5CC[C@@]4(C)[C@]2(C)CC3)CC1 | 39.2% | 7.18% (active) | 92.7% | 79.3% | 42.7% | 56.7% | 75.1% | 95.7% | 66.7% | 79%
CC1=NNC(=O)C1CCC(=O)N/N=C(\C)c1ccc2ccccc2c1 (stereo not given) | 107% | 116% | 121% | 114% | 109% | 94.9% | 105% | 97.5% | 99.5% | 109%
Clc1ccc2c(c1)c(-c1ccccc1)nc1nncn12 | 108% | 104% | 98.3% | 109% | 105% | 111% | 105% | 113% | 102% | 121%
[O-][n+]1ccccc1CCN(O)CCc1cccc[n+]1[O-] | 99.3% | 98.5% | 85.4% | 102% | 105% | 91.8% | 95.3% | 99% | 97.9% | 116%
COc1ccc(C(=O)c2cc(C)c(OC)c(C)c2)c(OC)c1N(C(=O)C(Cl)Cl)C(=O)C(Cl)Cl | 7.03% (active) | 1.22% (active) | 56.4% | 26.4% | 19.2% | 18.1% | 0.812% (active) | 38.8% | 20.3% | 49.8%
Cc1cn(-c2cc(C(=O)Nc3cccc(C#Cc4cccc5[nH]nc(N)c45)c3)cc(C(F)(F)F)c2)cn1 | 57.4% | 18.5% | 65.8% | 76.2% | 54.9% | 75.3% | 24.2% | 12.2% | 11% | 15.8%
Cc1ccc2[nH]c(=O)cc(-n3nncc3COc3ccc(C=O)cc3)c2c1 | 102% | 105% | 91.2% | 102% | 102% | 97.8% | 101% | 93.7% | 99.6% | 113%
COc1cc2nc(-c3ccc(C(F)(F)F)cc3)cc(OCCCN3CCCCC3)c2cc1OC | 9.99% (active) | 15.8% | -10.6% (active) | 62.5% | 49.6% | 43.2% | 15.5% | -34.7% (active) | -28.5% (active) | 51.4%
CN(C)C(=O)OCc1nc2c(N3CCOCC3)nc(-c3ccccc3)nc2n1C | -38.6% (active) | -53.7% (active) | -87.2% (active) | 13.9% | -57.2% (active) | -65.2% (active) | -95.7% (active) | -92% (active) | -84.7% (active) | -95.4% (active)
C=C1C(=O)O[C@H]2[C@H]1CC/C(COC(=O)CCCc1c[nH]c3ccccc13)=C\CC[C@@]1(C)O[C@@H]21 | 7.56% (active) | 21.7% | 76.4% | 71.2% | 56.4% | 50.7% | 71.5% | 70.1% | -3.89% (active) | 92.6%
COc1ccc2nc(N=Nc3c(O)ccc4ccccc34)sc2c1 | 31.4% | 28.2% | 49.4% | 31.8% | 23.1% | 49.1% | 4.14% (active) | 7.36% (active) | 12.8% | 35.5%
CSc1nc(O)c(-c2ccccc2)c(=O)[nH]1 | 102% | 99.9% | 97.1% | 100% | 101% | 96.9% | 101% | 93.1% | 101% | 101%
CCn1cc(C2NC(=O)c3ccccc3N2)c2cccc(C)c21 (stereo not given) | 18.6% | -22.9% (active) | -26.9% (active) | 32.9% | 3.94% (active) | 22% | 16.8% | 27.6% | 29.2% | 56.5%
ClCC1(Cn2cnc3c(Cl)nc(Cl)nc32)COC1 | 45.9% | 76.8% | 85.4% | 88.8% | 89.2% | 66.3% | 98.4% | 91.6% | 45.2% | 89.9%
CC(C)(C)OC(=O)N1C/C(=C\c2ccoc2)C(=O)/C(=C/c2ccoc2)C1 | 99.6% | 98% | 77% | 96.5% | 88.2% | 89.5% | 99.8% | 88.3% | 90.7% | 102%
COc1ccc(C(O)c2cc3c(N)c(C(=O)Nc4cccc(Br)c4C)sc3nc2C)cc1 (stereo not given) | 18.6% | -16% (active) | -1.38% (active) | 44% | 20.9% | 26.9% | -7.36% (active) | 27.2% | 32.7% | 64.7%
CS(=O)(=O)OCCN(CCOS(C)(=O)=O)c1ccc(/C=N/Nc2ccc([N+](=O)[O-])cc2[N+](=O)[O-])cc1 | 100% | 85.9% | 77.2% | 82.7% | 76% | 67.3% | 89.2% | 78% | 63.5% | 95.7%
O=C1Nc2c(ccc(Cl)c2Cl)/C1=C/c1ccc(O)cc1 | 90.8% | 94.7% | 56.7% | 68.8% | 83.8% | 98.1% | 87.1% | 76.7% | 63.7% | 123%
CCN(CC)CCCC(C)Nc1c2c(nc3ccc(OC)cc13)CCCC2 (stereo not given) | 100% | 79.4% | 72.8% | 100% | 105% | 98.6% | 105% | 103% | 87.5% | 101%
COc1ccc(/C=C/c2n[nH]c3ccc(N4CCOC4=O)cc23)cc1 | 10.1% | -18.6% (active) | -11.1% (active) | 18.2% | 15.9% | 18.5% | 11.7% | 16.5% | 1.88% (active) | 33.5%
O=C1NC(=O)C(=Cc2cn(Cc3ccccn3)c3ccccc23)C(=O)N1 | 102% | 111% | 89.2% | 99.7% | 97.2% | 94.2% | 98.3% | 85.7% | 96.7% | 114%
O=S(=O)(c1cccc(NC2=Nc3cccc4cccc2c34)c1)N1CCCC1 | 60.4% | 67.4% | 73.3% | 77.8% | 65.7% | 52.4% | 44.7% | 51.7% | 66.7% | 81.4%
CCNNC(=O)[C@@H]1[C@H](c2cc(OC)c(OC)c(OC)c2)c2cc3c(cc2[C@H](O)[C@H]1CO)OCO3 | 5.4% (active) | -10% (active) | 30.3% | 35.6% | 12.7% | 12.5% | -38.8% (active) | 50% | 14.4% | 55%
Nc1nc(SN=Nc2ccc(S(N)(=O)=O)cc2)c2[nH]cnc2n1 | 12.6% | 9.84% (active) | 5.46% (active) | 103% | 42.7% | 23.8% | 46.7% | 0.536% (active) | -9.46% (active) | 15.6%
COc1ccc(C(=O)c2cc3c(N)c(C(=O)Nc4cccc(Br)c4C)sc3nc2C)cc1 | 14.2% | -1.07% (active) | -16.9% (active) | 43% | 10.7% | 21% | -36.2% (active) | 38% | 19% | 62.1%
CCCCN(CCCC)CCc1c(C)cc(C)c(CCN(CCCC)CCCC)c1O | 36.7% | 11.9% | 82.8% | 22.8% | 24.6% | 14.1% | 0.474% (active) | 3.34% (active) | 28.2% | 23.2%
